Set-up in all cases: scale not given: direction of the effect not stated beside the values
For assay [1], the target named is Protein translocase subunit SecA (Escherichia coli (strain K12)) (UniProt P10408). Put plainly: Assay to Identify E. coli SecA ATPase Inhibitors. Particulars: 30 µM. The assay is classed as functional.
Assay [2] addresses T1, Ubiquitin-activating enzyme e1, putative (Leishmania donovani (strain BPK282A1)) (UniProt E9BSI1).
T1 sequence (whole entry): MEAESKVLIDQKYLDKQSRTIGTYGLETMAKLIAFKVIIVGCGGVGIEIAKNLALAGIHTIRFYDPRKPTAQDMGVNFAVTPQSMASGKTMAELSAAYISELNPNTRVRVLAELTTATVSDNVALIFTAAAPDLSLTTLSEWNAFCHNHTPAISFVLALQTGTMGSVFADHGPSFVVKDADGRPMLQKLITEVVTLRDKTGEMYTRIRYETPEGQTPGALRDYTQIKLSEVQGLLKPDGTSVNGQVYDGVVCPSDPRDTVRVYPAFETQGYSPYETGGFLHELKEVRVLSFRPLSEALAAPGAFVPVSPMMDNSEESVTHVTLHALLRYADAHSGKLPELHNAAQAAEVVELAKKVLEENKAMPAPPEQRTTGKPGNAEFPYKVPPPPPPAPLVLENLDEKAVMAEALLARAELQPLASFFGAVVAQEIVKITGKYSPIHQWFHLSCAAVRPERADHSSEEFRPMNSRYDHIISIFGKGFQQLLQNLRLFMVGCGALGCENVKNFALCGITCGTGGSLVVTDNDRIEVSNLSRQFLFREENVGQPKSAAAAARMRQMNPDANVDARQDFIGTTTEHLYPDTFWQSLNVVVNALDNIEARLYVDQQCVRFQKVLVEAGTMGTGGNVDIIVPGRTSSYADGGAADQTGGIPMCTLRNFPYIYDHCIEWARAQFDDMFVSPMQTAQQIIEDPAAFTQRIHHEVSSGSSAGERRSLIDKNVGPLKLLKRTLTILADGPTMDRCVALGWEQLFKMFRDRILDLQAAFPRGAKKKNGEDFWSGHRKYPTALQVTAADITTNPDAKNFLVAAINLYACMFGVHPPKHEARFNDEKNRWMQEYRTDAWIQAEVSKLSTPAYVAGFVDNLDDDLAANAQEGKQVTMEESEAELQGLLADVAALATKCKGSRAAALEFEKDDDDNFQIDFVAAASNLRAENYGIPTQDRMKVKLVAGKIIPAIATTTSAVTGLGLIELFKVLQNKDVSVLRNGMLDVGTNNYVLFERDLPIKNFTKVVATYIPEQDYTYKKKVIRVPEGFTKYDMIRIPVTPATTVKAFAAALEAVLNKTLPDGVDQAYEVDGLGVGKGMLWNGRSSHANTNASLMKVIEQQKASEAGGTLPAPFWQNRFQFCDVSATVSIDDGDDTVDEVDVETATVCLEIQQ
In words: Leishmania donovani Ubiquitin Activating Enzyme (LdE1). The assay is classed as functional. Particulars: 30 µM.

Assay [3] has as its target AMP-activated protein kinase, AMPK (Homo sapiens) (UniProt P54646+O43741+P54619+Q9UGJ0+Q9Y478+Q13131+Q9UGI9). Put plainly: AMP-dependent Kinase enzyme assay. An in vitro enzyme assay that detects ADP turnover that is directly proportional to AMPK activity. This uses naive AMPK that is activated during the assay with MK-8722. The assay is classed as functional. Particulars: 30 µM.

Assay [4] has as its target Sialic acid-binding Ig-like lectin 9 (Homo sapiens) (UniProt Q9Y336). In words: Hs-Siglec9 ALPHAscreen SOP 20170721. Particulars: 10 µM. In general terms: Alpha assays give light when donor and acceptor beads are brought close together.
Assay [5] has as its system Trypanosoma cruzi. In words: Trypanosoma cruzi phosphomannomutase and mannose-1-phosphate guanylyltransferase assay. Particulars: 10 µM. The assay is classed as functional.
The target in assay [6] is T2, Arginase-2, mitochondrial (Homo sapiens) (UniProt P78540).
T2 sequence (whole entry): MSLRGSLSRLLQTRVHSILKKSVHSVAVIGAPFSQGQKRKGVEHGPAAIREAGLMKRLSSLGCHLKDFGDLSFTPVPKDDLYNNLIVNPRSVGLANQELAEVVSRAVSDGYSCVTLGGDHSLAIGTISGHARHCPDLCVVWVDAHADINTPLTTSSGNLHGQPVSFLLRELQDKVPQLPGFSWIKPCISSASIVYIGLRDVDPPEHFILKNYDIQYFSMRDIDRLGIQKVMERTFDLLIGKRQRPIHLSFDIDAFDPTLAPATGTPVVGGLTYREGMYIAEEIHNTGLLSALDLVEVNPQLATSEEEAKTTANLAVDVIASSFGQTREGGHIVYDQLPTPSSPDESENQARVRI
In words: in vitro enzyme assay to detect the production of urea directly proportional to the activity of Arginase II. Also: in the data most compounds retested in dose-response had high values. In kind it is functional. Particulars: 33.3 µM.

The target of assay [7] is T3, Proteasome subunit beta (Trypanosoma cruzi) (UniProt O96673).
T3 sequence (whole entry): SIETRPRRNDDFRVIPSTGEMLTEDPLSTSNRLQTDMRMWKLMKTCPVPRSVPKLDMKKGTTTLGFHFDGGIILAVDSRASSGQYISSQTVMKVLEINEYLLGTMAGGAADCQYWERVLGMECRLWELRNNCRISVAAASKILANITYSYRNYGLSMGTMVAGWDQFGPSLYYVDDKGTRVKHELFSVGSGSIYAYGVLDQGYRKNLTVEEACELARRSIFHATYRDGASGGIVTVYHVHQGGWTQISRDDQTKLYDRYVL
In words: Trypanosoma cruzi proteasome chymotrypsin-like activity (TcProtChymo) assay. Also: in the data most compounds retested in dose-response had high values. The assay is classed as functional. Particulars: 9.37 µM.

Assay [8] is filed under the species Homo sapiens. In words: To identify inhibition of the IFN signalling (Jak-Stat) pathway via expression of an eGFP reporter gene under the control of an IFN-stimulated response element (ISRE) containing MxA promoter. In kind it is functional. Particulars: 30 µM. On the technique in general: In a reporter assay the amount or activity of a reporter protein is the signal.

Assay [9] addresses T4, Tyrosyl-tRNA synthetase, putative (Trypanosoma cruzi (strain CL Brener)) (UniProt Q4DSP6).
T4 sequence (whole entry): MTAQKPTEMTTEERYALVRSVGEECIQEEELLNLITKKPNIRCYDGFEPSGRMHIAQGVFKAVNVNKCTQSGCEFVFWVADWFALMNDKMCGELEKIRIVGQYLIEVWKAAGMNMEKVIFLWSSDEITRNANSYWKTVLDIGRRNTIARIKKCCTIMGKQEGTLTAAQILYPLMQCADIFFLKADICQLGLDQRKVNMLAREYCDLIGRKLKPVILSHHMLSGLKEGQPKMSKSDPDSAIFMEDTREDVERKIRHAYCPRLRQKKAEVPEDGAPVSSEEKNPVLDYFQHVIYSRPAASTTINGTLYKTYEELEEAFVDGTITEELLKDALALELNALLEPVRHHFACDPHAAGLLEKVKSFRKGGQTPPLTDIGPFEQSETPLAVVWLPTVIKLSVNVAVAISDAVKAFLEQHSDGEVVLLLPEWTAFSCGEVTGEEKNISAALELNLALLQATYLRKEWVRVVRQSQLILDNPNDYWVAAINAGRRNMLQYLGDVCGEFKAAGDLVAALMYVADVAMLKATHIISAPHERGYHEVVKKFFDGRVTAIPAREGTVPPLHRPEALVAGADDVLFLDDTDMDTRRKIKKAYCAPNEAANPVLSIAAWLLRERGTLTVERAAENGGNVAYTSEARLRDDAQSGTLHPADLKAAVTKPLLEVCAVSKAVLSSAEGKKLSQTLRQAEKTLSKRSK
Put plainly: Trypanosoma cruzi tyrosyl tRNA synthetase (TcYRS) _High Tyrosine SOP. Also: in the data most compounds retested in dose-response had high values. Particulars: 30 µM. The assay is classed as functional.

The target of assay [10] is T4, Tyrosyl-tRNA synthetase, putative (Trypanosoma cruzi (strain CL Brener)). Put plainly: Trypanosoma cruzi tyrosyl tRNA synthetase (TcYRS) SOP. In kind it is functional. Particulars: 30 µM.
Assay [11] has as its target Chromo domain-containing protein 1 (Saccharomyces cerevisiae (strain ATCC 204508 / S288c) (Baker's yeast)) (UniProt P32657). Put plainly: ScCHD-1 Enzyme Inhibition Assay. Also: in the data most compounds retested in dose-response had high values. The assay is classed as functional. Particulars: 30 µM.

Molecules are shown by their SMILES. For some of these results: Potency and affinity values are given separately.

Sialic acid-binding Ig-like lectin 9 (Homo sapiens), sequence (Q9Y336 whole entry): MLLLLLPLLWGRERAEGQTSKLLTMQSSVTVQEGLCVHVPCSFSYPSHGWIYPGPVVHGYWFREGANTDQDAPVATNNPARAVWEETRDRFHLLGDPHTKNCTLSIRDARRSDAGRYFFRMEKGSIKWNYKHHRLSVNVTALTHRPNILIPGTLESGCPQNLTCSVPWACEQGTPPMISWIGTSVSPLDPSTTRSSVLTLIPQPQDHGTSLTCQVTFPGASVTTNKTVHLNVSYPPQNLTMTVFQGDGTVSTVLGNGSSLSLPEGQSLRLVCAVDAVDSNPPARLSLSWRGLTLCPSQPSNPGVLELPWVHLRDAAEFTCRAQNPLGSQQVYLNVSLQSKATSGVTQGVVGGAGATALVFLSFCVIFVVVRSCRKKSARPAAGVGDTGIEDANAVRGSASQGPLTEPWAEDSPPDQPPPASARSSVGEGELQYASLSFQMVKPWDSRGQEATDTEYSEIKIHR
Chromo domain-containing protein 1 (Saccharomyces cerevisiae (strain ATCC 204508 / S288c) (Baker's yeast)), sequence (P32657 whole entry, the tested form may be a part): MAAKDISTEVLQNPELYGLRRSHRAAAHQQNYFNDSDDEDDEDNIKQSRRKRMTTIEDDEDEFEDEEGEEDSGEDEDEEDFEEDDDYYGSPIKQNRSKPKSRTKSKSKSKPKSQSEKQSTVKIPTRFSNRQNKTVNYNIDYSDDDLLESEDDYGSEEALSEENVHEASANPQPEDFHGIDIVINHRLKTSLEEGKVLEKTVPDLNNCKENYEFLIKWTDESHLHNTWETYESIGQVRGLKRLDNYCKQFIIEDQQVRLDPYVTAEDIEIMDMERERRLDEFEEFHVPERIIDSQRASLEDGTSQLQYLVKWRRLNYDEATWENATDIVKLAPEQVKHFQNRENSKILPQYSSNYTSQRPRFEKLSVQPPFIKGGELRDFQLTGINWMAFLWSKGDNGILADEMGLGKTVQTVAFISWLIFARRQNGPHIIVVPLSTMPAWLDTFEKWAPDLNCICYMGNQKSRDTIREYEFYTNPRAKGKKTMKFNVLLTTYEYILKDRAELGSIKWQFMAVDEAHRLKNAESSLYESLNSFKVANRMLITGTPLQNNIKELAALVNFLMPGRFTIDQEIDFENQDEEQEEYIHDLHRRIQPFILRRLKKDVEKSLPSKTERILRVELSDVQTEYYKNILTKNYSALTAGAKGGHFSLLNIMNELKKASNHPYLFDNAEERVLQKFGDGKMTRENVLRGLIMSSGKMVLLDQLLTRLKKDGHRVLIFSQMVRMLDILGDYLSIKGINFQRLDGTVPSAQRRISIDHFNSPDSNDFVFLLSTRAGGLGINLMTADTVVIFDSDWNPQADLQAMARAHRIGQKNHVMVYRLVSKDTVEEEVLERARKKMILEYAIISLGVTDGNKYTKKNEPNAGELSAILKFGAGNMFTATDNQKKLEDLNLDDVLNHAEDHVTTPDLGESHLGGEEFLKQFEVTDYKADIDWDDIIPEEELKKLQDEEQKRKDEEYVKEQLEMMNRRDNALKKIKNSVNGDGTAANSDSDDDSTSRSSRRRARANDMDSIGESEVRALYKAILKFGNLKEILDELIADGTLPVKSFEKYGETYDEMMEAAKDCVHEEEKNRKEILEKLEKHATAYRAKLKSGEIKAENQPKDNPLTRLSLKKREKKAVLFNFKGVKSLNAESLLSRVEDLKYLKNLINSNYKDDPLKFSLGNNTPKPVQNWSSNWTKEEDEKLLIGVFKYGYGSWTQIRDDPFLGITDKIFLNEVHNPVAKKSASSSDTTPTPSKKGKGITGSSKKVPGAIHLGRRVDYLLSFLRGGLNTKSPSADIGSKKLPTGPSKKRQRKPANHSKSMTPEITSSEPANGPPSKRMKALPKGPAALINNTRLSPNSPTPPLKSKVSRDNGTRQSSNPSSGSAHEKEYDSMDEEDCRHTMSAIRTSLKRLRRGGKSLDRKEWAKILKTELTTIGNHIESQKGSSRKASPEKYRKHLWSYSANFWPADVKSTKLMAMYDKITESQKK
Protein translocase subunit SecA (Escherichia coli (strain K12)), sequence (P10408 whole entry): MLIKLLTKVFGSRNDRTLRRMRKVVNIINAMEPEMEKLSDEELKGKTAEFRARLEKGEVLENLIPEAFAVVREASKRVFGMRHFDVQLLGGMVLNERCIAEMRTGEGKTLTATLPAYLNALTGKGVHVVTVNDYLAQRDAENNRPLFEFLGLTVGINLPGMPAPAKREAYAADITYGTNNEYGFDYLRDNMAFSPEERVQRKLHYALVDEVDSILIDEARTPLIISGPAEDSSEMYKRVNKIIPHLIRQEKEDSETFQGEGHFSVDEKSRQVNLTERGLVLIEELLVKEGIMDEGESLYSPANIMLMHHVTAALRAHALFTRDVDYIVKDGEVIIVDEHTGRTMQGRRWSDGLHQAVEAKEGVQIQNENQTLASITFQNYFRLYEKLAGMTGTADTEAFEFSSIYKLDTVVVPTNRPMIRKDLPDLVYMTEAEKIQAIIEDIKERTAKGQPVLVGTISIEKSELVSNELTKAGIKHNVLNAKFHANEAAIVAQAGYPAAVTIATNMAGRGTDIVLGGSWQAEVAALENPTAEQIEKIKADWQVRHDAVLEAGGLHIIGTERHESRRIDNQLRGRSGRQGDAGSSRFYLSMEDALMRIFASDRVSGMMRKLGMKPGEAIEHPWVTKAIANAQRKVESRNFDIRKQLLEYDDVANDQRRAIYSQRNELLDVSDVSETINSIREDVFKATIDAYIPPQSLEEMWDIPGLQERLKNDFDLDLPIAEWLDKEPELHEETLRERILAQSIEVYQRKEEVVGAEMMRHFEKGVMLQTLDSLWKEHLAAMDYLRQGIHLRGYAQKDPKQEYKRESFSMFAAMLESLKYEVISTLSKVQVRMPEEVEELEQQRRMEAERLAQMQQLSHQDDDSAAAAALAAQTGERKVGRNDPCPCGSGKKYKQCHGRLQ

Consider `O=C(CCc1nccs1)N1CCCC(N2CCNC2=O)C1` (stereo unspecified), for which the Percent Effect in assay [1] was -3.25%; in assay [2], 11%; in assay [3], 5.41%; in [4], -1.3%; in assay [5] it was -2.35%; in [6], 5%. The Percent Effect is 8.16% in [7]; 4.48% in assay [8]; 4.3% in assay [9]; 10% in assay [10]; -4.2% in [11].
In the case of `Cc1ccc(OCCNC(=O)C(C)n2cncn2)cc1` (stereo unspecified), the Percent Effect in assay [1] was -1.61%; in assay [2], 15.2%; in [3], 7.61%; in assay [4], -6.9%; in [5], -9.91%; in [6], 0.38%. The Percent Effect in assay [7] was 11.1%; in [8] it was 35.3%; in assay [9], -1.48%; in [10], 3.8%; in assay [11], -3.56%.
In the case of `CS(=O)(=O)c1ccc(CNC2CCCN(c3cccnn3)C2)cc1` (stereo unspecified), the Percent Effect is -2.48% in [1]; 18.2% in assay [2]; 4.4% in assay [3]; -0.526% in [4]; 0.686% in [5]; 6.53% in [6]. Further, the Percent Effect is 12.5% in assay [7]; 9.14% in assay [8]; 8.57% in assay [9]; 21.2% in assay [10]; -19% in assay [11].
Regarding `CCOc1ccc(Cl)c(C(=O)N2CCN(c3cnccn3)CC2)n1`, the Percent Effect is -4.82% in [1]; 23.4% in assay [2]; -2.68% in assay [3]; 6.96% in [4]; 8.43% in assay [5]; 1.42% in assay [6]. For the same compound, the Percent Effect is 15.5% in assay [7]; 17.5% in assay [8]; 10.7% in [9]; 24.4% in assay [10]; -12.4% in [11].
As to `O=C(NCC1CC1)[C@H]1C[C@H]2OCC[C@H]2N(Cc2ccoc2)C1`, the Percent Effect in assay [1] was -0.0445%; in [2] it was 21.6%; in [3] it was 4.14%; in assay [4], -14%; in assay [5] it was 1.86%; in assay [6] it was 6.69%. The Percent Effect was 6.09% in assay [7]; 32.6% in assay [8]; 3.24% in assay [9]; 15.4% in assay [10]; -0.46% in assay [11].
As to `CCOCc1cccc(S(=O)(=O)N2CCSCC2)c1`, the Percent Effect is -3.9% in assay [1]; 1.33% in assay [2]; 4.84% in [3]; 4.89% in assay [4]; -6.09% in [5]; 0.88% in assay [6]. The Percent Effect was 7.58% in assay [7]; 5.82% in [8]; 4.23% in assay [9]; -2.56% in [10]; -3.83% in [11].
`Cc1cc(C[C@@H]2COC[C@@H]2NC(=O)Cn2c(=O)oc3ccccc32)on1`: the Percent Effect was -0.169% in [1]; 5.48% in [2]; 1.35% in [3]; -2.12% in assay [4]; 3.33% in assay [5]; 8.64% in assay [6]. Further, the Percent Effect in assay [7] is 1.77%; in [8], -6.43%; in assay [9], 4.3%; in assay [10], 7.5%; in assay [11] it was 1.28%.
Consider `Cc1nc(CCCNC(=O)C2CC(=O)N(C3CC3)C2)sc1C` (stereo unspecified), for which the Percent Effect in assay [1] was 6.83%; in [2], 16.4%; in assay [3] it was -10.9%; in assay [4], 5.44%; in assay [5] it was 1.59%; in [6] it was -10.8%. The Percent Effect in [7] was found to be 16.9%; in assay [8], 25.5%; in assay [9], 8.33%; in assay [10] it was 28.4%; in assay [11] it was 2.71%.
Take `COc1cccc(COCC(O)CN2CC(n3cccn3)C2)c1` (stereo unspecified): the Percent Effect in [1] was 0.892%; in assay [2] it was 21.1%; in [3] it was 5.98%; in assay [4], 1.34%; in [5], 6.58%; in [6] it was -0.383%. Moreover, the Percent Effect in assay [7] is 10.4%; in assay [8], -16.2%; in [9], 7.35%; in assay [10] it was 19.5%; in assay [11], -12.6%.
Turning to `Cc1cnc(C(=O)N2CCCN(Cc3csc(C)n3)CC2)cn1`, the Percent Effect in assay [1] is -5.93%; in assay [2], 13.7%; in [3] it was -7.71%; in assay [4] it was 11.9%; in [5], 6.75%; in assay [6] it was 2%. The Percent Effect in [7] is 18.8%; in assay [8], -1.38%; in [9] it was 5.21%; in assay [10], 8.64%; in [11], -12.5%.
As to `COC(=O)N1CCc2ccc(NC(=O)c3cn(C)nn3)cc2C1`, the Percent Effect in assay [1] was -6.1%; in [2], 10.4%; in assay [3], 2.87%; in assay [4], 5.76%; in assay [5], 2.07%; in [6], -49.7%. Also, the Percent Effect in assay [7] came out at 9.92%; in assay [8], 12.5%; in [9] it was 5.29%; in assay [10], 8.97%; in assay [11] it was 90.7%.

Values taken from ChEMBL document CHEMBL3988442, “University of Dundee, Small-Polar-MMV Screening Library” (2021).
